Screen size: about 220,000 compounds; about 16,000 (7.3%) were called active. Roughly 25% stayed inconclusive and do not appear here. This excerpt belongs to a sample that is enriched for actives. Values without a mark were called inactive. Calls come from the whole dose curve; as a rule, active = well fitted inhibition curve with a large enough effect (not every such curve was filed as active); inconclusive = small, poorly fitted or top-dose-only effect, or another doubt; inactive = no such curve, though single readings can be large or run the other way.
target: Aldehyde dehydrogenase 1A1 (Homo sapiens) (UniProt P00352); test: qHTS Assay for Inhibitors of Aldehyde Dehydrogenase 1 (ALDH1A1); settings: Purified ALDH1A1, NADH fluorescence, propionaldehyde substrate; series mostly up to 75.3 µM; activity, negative = inhibition: at the top concentration;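 for activity, negative = inhibition: plate controls were no enzyme wells and a reference inhibitor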
Potency is the fitted concentration of half-maximal effect.

Aldehyde dehydrogenase 1A1 (Homo sapiens), sequence (P00352 whole entry, looked up): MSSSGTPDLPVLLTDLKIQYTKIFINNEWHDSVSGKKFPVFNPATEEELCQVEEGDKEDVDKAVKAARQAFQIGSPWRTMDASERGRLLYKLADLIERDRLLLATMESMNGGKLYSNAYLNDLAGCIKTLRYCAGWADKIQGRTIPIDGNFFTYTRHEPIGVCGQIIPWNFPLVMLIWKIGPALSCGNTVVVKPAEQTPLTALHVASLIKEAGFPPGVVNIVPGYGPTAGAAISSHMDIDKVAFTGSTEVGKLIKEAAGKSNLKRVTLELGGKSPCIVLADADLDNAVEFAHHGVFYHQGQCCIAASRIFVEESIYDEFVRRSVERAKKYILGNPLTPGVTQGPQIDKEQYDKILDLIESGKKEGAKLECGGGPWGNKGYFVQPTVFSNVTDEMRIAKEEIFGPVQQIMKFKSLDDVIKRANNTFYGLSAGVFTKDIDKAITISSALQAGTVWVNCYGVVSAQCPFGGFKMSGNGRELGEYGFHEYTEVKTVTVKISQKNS

| Structure (SMILES) | Potency | activity, negative = inhibition |
| --- | --- | --- |
| O=C(COc1ccc2c(C(F)(F)F)cc(=O)oc2c1)Nc1ccc2c(c1)OCCO2 | inactive | – |
| CSc1nc2nc(-c3cccc(C(F)(F)F)c3)ccn2n1 | – | 0.606% |
| CC(NC(=S)Nc1ccc(OC(F)F)cc1)c1ccc(F)cc1 (stereo not drawn) | – | -6.11% |
| COC(=O)C1=C(N)Oc2c(oc(CO)cc2=O)C1c1c(F)cccc1Cl (stereo not drawn) | – | 4.29% |
| CCC1CCCCN1C(=O)CSc1nc2c(c(=O)n(C)c(=O)n2C)n1C (stereo not drawn) | 12.6 µM (active) | – |
| O=C(/C=C/c1ccc(F)cc1)NCCNC(=O)/C=C/c1ccc(F)cc1 | – | 10.5% |
| COc1cc(NC(=O)c2cccs2)ccc1NC(=O)c1ccccc1Cl | – | -13.3% |
| CC1CCCCC1NC(=O)CO/N=C/c1ccc(OC(F)F)cc1 (stereo not drawn) | – | 1.1% |
| CC(=O)n1cc([C@@H]2C=C(C(=O)N3CCN(Cc4ccc5c(c4)OCO5)CC3)O[C@H](OCc3ccc(CO)cc3)C2)c2ccccc21 | 25.1 µM (active) | – |
| CC(=O)Nc1ccc(Nc2nc3c(S(=O)(=O)c4ccc(C)c(C)c4)nnn3c3ccccc23)cc1 | – | 139% |
| O=C(CCC1CCCN(Cc2ccc(O)c(Cl)c2)C1)NCc1ccccc1F (stereo not drawn) | – | -7.56% |
| COc1ccc(CNC(=O)CCCn2nc(C)c([N+](=O)[O-])c2C)cc1 | 12.6 µM (active) | – |
| CCc1nc2sc(C(=O)O)c(N)c2c2c1CCCC2 | – | 5.87% |
| CCOc1ccc(N2CC(C(=O)NCCN3C(=O)S/C(=C\c4cccnc4)C3=O)CC2=O)cc1 (stereo not drawn) | – | -7.75% |
| Cc1noc(C)c1S(=O)(=O)N(C)Cc1ccccc1 | – | 0.615% |
| COC(=O)c1c(NC(=O)CN2C(=O)NC(CCc3ccccc3)C2=O)sc2c1CCCCC2 (stereo not drawn) | 20 µM (active) | – |
| O=C(Nc1nc(-c2ccncc2)cs1)C1COc2ccccc2O1 (stereo not drawn) | 3.55 µM (active) | – |
| COC(=O)C1=C(C(=O)OC)[C@@H]2N(C)c3ccccc3[C@@]23C[C@@H](C(=O)OC)N(C(=O)c2ccco2)C3=N1 | – | 11.6% [at 13.5 µM] |
| O=C(/C=C/c1ccccc1)Oc1coc(CSc2ncccn2)cc1=O | – | -8.97% |
| CC(C)CCN1CCN(Cc2ccc(C(F)(F)F)cc2)CC1CCO (stereo not drawn) | – | 0.124% |
| Cc1ccc(SC(CC(=O)c2ccc(C(C)(C)C)cc2)C(=O)O)cc1 (stereo not drawn) | 0.199 µM (active) | – |
| Cc1ccccc1NC(=O)CN1C(=O)N/C(=C\c2cccn2-c2cccc(C(=O)O)c2)C1=O | – | -7.18% |
| CC(CC(=O)N1CCN(c2ccccc2)CC1)c1ccccc1 (stereo not drawn) | – | 13.1% |
| COc1ccc(Cn2nnc3c(=O)[nH]c(C4CCN(C(=O)c5ccccc5Cl)CC4)nc32)cc1 | 14.1 µM (active) | – |
| CCOC(=O)c1c(Cc2ccc(Cl)cc2)c[nH]c1C | – | -2.42% |
| COc1cccc(NC(=O)C(C)Oc2ccccc2)c1 (stereo not drawn) | – | 2.31% |
| CCOC(=O)C(C(=O)OCC)C(C#N)c1ccccc1 (stereo not drawn) | – | -8.83% |

| Structure (SMILES) | Potency | activity, negative = inhibition |
| --- | --- | --- |
| Cc1ccccc1OCCC(=O)OCC(=O)NC(C)c1ccccc1 (stereo not drawn) | – | 4.27% |
| COC1(C2=NCCN2)COc2ccccc2O1 (stereo not drawn) | – | 0.458% |
| COc1ccc(N2C(=O)CC(N3CCC(C(N)=O)CC3)C2=O)cc1 (stereo not drawn) | 7.94 µM (active) | – |
| CC1CC(C)(C)NC(=S)N1CCC(=O)N1CCN(Cc2ccccc2)CC1 (stereo not drawn) | – | 1.21% |
| Cc1noc(C)c1CCC(=O)O | – | 13.5% |
| CCCn1c(SCC(=O)Nc2c(C)cccc2C)nnc1C(C)C | – | 8.79% |
| C=C/C1=C/Cc2ccccc2[C@H](C[N+](=O)[O-])C(C(=O)OC)(C(=O)OC)C1 | – | -1.98% |
| COc1cc2[nH]c(=S)n(Cc3ccc(F)cc3)c(=O)c2cc1OC | inactive | – |
| CC1Cc2ccccc2N1C(=O)CSc1nnc(-c2ccc(S(=O)(=O)N3CCCCC3)cc2)o1 (stereo not drawn) | – | 7.58% |
| O=C(Nc1ccc2c(c1)OCO2)c1sc2cc(Cl)ccc2c1Cl | – | 1.01% |
| CCOC(=O)C1=C(CC)OC(N)=C(C#N)C1c1ccc(F)cc1F (stereo not drawn) | – | 10.9% |
| Cc1ccc(NC(=O)c2cccnc2C(=O)Nc2ccc(C)cc2)cc1 | – | -3.95% |
| COc1ccc(C(=O)NC(=S)Nc2ccc(Cl)cn2)cc1OC | – | 10% |
| OCCNCCOc1ccc(Cl)c(Cl)c1 | – | -8.88% |
| Cc1cccc(CCNS(=O)(=O)c2ccc(S(=O)(=O)NC3CCCC3)cc2)c1 | – | -12.2% |
| CCN(CC)CC(=O)Nc1sc2c(c1C(=O)c1ccccc1C)CCC2 | – | 0.5% |
| OC(CNCc1ccc(Cl)c(Cl)c1)c1ccccc1 (stereo not drawn) | – | 3.1% |
| O=C1C(=O)N(CCN2CCOCC2)C(c2ccccn2)/C1=C(/O)c1ccc(Cl)cc1 (stereo not drawn) | 12.6 µM (active) | – |
| CCOC(=O)c1cccc(NC(=O)CN(c2ccc(C)cc2)S(=O)(=O)c2c(C)noc2C)c1 | 7.94 µM (active) | – |
| O=C(CC1NCCNC1=O)Nc1cc(Cl)cc(Cl)c1 (stereo not drawn) | – | 1.99% |
| CCOC(=O)c1c(NC(=O)CCl)sc(C(=O)N(CC)CC)c1C | 10 µM (active) | – |
| CN(C)/N=C/c1cn(-c2ccccc2)nc1-c1cccnc1 | – | -3.55% |
| CCOC(=O)CNC(=O)CSc1nnnn1-c1cc(C)ccc1C | 7.08 µM (active) | – |
| O=C(NNS(=O)(=O)c1ccc(F)cc1)c1cnccn1 | – | 2.86% |
| O=C(CSc1ccc(-c2cccs2)nn1)Nc1ccccc1F | – | -4.56% |
| Cc1ccc(-n2c(N)c(C(=O)N3CCOCC3)sc2=S)c(C)c1 | 10 µM (active) | – |

Reference: PubChem BioAssay AID1030 (National Center for Advancing Translational Sciences (NCATS), 2008)
